Measurements as given in PubChem BioAssay AID493216 (National Center for Advancing Translational Sciences (NCATS), 2011).
The source made the active and inactive calls. The call rests on the fitted dose curve.

target: Polyunsaturated fatty acid lipoxygenase ALOX12 (Homo sapiens) (UniProt P18054); assay: Inhibitors of 12-hLO (12-human lipoxygenase): Cuvette-Based Hit Assay for Validation of Followup Compounds; conditions: purified 12-hLO, cuvette absorbance 234 nm
Experimental: The enzyme activity of 12-hLO was determined by a direct measurement of product formation by monitoring the absorbance at 234 nm in a 2 mL cuvette. IC50 values of inhibitors were obtained by measuring the enzymatic rate at a variety of concentrations (Carroll et al, Segraves et al). This assay was used to validate actives or inconclusive putative inhibitors identified in the primary screen (see related BioAssay AIDs). Assay Provider: Holman, T.R., University of California, Santa Cruz Screening Center PI: Austin, Christopher P. Screening Center: NIH Chemical Genomics Center
For control experiments, 2 mL of substrate buffer (10 uM arachidonic acid / 25 mM HEPES / 0.01% (v/v) Triton X-100, pH 8.0) was aliquoted in a cuvette with a magnetic stir bar. After equilibrium was ensured, an aliquot of inhibitor solvent was added (DMSO), and equilibrium was once again assured. The reaction was started by adding enzyme to the cuvette and the reaction was followed until completed. The inhibition experiments were performed as above, except the actual inhibitory compound was added instead of vehicle. To achieve an IC50, typically 5 concentrations of the inhibitor were studied. If the inhibitor concentration was constant, then five different reaction volumes were used. Step \ Parameter \ Value \ Description 1; UV-Vis; 234 nm; Equilibration 2; Reagent; 2 mL; Substrate buffer 3; UV-Vis; 234 nm; Equilibration 4; Reagent; varies; Compound 5; UV-Vis; 234 nm; Equilibration 6; Reagent; 50-200 nM; Enzyme 12-hLO 7; UV-Vis; 234 nm; Enzymatic reaction Step \ Notes 1; Blank cuvette to air. 2; 10 uM AA, 25 mM HEPES, 0.01% Triton X-100, pH 8. 3; No change in absorbance ensured. 4; Compound vehicle or compound in various concentrations depending on potency. 5; No change in absorbance ensured. 6; Enzyme concentration to achieve reaction rate between 0.02 and 0.04 AU/s. 7; Enzymatic reaction visualized until completion.

Chain of Polyunsaturated fatty acid lipoxygenase ALOX12 (Homo sapiens) (P18054 whole entry, looked up): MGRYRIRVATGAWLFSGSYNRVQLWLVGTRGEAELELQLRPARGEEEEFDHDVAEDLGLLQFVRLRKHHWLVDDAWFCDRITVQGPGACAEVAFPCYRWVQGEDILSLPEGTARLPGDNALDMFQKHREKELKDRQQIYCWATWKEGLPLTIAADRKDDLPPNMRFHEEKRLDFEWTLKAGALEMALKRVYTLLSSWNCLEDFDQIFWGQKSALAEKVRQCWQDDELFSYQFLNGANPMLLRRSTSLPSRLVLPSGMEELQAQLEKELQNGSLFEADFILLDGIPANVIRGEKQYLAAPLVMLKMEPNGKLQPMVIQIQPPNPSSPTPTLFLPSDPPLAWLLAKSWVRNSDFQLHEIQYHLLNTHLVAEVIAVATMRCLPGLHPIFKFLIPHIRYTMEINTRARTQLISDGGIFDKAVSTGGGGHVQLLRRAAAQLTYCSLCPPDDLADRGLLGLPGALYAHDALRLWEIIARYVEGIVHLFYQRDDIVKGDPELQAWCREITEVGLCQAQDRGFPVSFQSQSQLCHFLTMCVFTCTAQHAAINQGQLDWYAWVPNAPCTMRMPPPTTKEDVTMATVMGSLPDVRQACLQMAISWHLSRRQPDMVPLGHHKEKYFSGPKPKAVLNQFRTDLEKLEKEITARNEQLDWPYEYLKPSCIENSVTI

Potency, active:
CC(Oc1ccc(Cl)cc1Cl)C(=O)NC1=NN(c2ccccc2)C(=O)C1 (stereo not given) 15.5 µM, O=C(Nc1nnc(-c2ccccn2)o1)c1ccc(Br)cc1 3.26 µM, COc1ccc(NC2=NCC(Cc3ccc(Br)cc3)S2)cc1 (stereo not given) 36.6 µM, O=C(Nc1nnc(C2=COCCO2)o1)c1ccc(Cl)cc1 7.14 µM, CCCOC(=O)c1ccc(Oc2cn[nH]c2-c2ccc(OC)cc2O)cc1 26.8 µM, COc1ccc(Cc2nc(C(=O)Nc3ccc(OC)cc3)cs2)cc1 35.8 µM, Cc1ccc(NC(=O)Nc2cccs2)c(Cl)c1 22.4 µM, COc1ccc(C(Nc2ccccn2)c2c(NC(=O)c3ccco3)sc(C)c2C)cc1 (stereo not given) 23.2 µM, COc1ccc2nc(NC(=O)c3cccc(OCc4c(C)noc4C)c3)sc2c1 36.7 µM, CC1=NN(c2ccc(Cl)cc2)C(=O)C1C(c1cccc(O)c1)c1c(C)[nH]n(-c2ccc(Cl)cc2)c1=O (stereo not given) 7.55 µM, CCc1ccc(S(=O)(=O)/N=C2/C=C(Sc3ncn[nH]3)C(=O)c3ccccc32)cc1 23.2 µM, Oc1ccccc1-c1cc(-c2ccc3c(c2)OCCO3)n[nH]1 31.3 µM, COc1ccc(/C=C/c2nc(-c3ccccc3O)n[nH]2)cc1 18.9 µM, COc1cc(CNc2ccc(O)cc2)cc(Br)c1OCc1ccccc1F 24.1 µM, O=S(=O)(Nc1ccc(O)c(Sc2nc3ccccc3s2)c1)c1ccc(Cl)cc1 8.77 µM, COc1ccc(-c2[nH]ncc2-c2ccc(Cl)cc2)c(O)c1 28.6 µM, Oc1ccc(Cl)cc1-c1cc(-c2ccco2)[nH]n1 21.5 µM, CN(C)c1nccc(N(Cc2ccccc2)Cc2ccccc2)c1C#N 15.7 µM, CCc1cc(-c2[nH]ncc2-c2ccc3c(c2)OCO3)c(O)cc1O 22.2 µM, COc1ccc(-c2n[nH]c(C)c2-c2ccc(Cl)cc2)c(O)c1 19.4 µM, Oc1ccccc1-c1cc(-c2ccccc2Cl)[nH]n1 16 µM, Cc1ccc(S(=O)(=O)Nc2ccc(NC(=O)Nc3cccc(C(F)(F)F)c3)cc2)cc1 35 µM, N#CC1=C(N)Oc2n[nH]c(-c3cccs3)c2C1C1CCCCC1 (stereo not given) 7.69 µM, Cc1cc(Cl)cc(Cl)c1OCC(=O)NCc1ccco1 20.4 µM, CCOc1ccc(-c2[nH]ncc2Oc2cccc(OC)c2)c(O)c1 28.1 µM, Cc1ccc(S(=O)(=O)Nc2nc(C)c(NC(=O)Nc3ccc(Cl)cc3Cl)s2)cc1 2.35 µM, Cc1cc(C)c2cc(CN(Cc3nnnn3C3CCCCC3)CC3CCCO3)c(=O)[nH]c2c1 (stereo not given) 26.9 µM, COc1ccc(-c2n[nH]c(C(F)(F)F)c2-c2cc3ccccc3o2)c(O)c1 21 µM, CSCCC(NC(=O)c1ccc(Cl)cc1)C(=O)OCC(=O)Nc1ccc(C#N)cc1 (stereo not given) 18.3 µM, Cc1[nH]nc(-c2ccc(O)cc2O)c1Oc1ccccc1 27 µM, Oc1ccc(-c2csc(-c3ccccc3)n2)cc1O 0.94 µM, CSc1ccc(S(=O)(=O)Nc2ccc(S(=O)(=O)Nc3ccc(C)cc3)cc2)cc1 21.1 µM, Cc1[nH]nc(-c2ccc(O)cc2O)c1-c1ccc(Cl)cc1 19 µM, Cc1ccc(C(=O)/C=C/c2c[nH]c3ccccc23)cc1 34.6 µM, Oc1ccc(C2=Nn3c(nnc3-c3ccco3)SC2)cc1O 33.3 µM, Oc1ccc(-c2nc(-c3ccc(O)c(O)c3)cs2)cc1 0.7 µM, COc1cccc(-c2cnc(NCc3cc(Cl)ccc3O)n2C)c1 32.7 µM, O=C(CSc1n[nH]c(-c2ccccc2)n1)c1ccc(O)c(O)c1 24.2 µM, Oc1ccccc1-c1cc(-c2cccc(F)c2)n[nH]1 18.9 µM, CCCOC(=O)c1ccc(Oc2c(-c3ccc(O)cc3O)n[nH]c2C)cc1 16.7 µM
